# Measurements as given in PubChem BioAssay AID1851 (National Center for Advancing Translational Sciences (NCATS), 2009).
# Among all 16,000 compounds or so, about 4,000 (25%) were called active. Inconclusive results (about 26%) are left out. Not all results are given here. Unmarked numbers belong to inactive results. Calls follow the shape of the dose curve; as a rule, active = well fitted curve in the direction sought with a large enough effect; inconclusive = small, poorly fitted or top-dose-only effect, or effect the other way; inactive = no such curve, though single readings can be large or run the other way.
# Target: Cytochrome P450 2C9 (Homo sapiens) (UniProt P11712)
# Test: Cytochrome panel assay with activity outcomes
# Conditions: recombinant CYP, pro-luciferin dealkylation, luminescence, p450-cyp2c9; series mostly up to 57.1 µM; activity, negative = inhibition: at the top concentration
# % is scaled to controls: 0 for no effect and ±100 for the full control effect.
# Cytochrome P450 2C9 (Homo sapiens), sequence (P11712 whole entry, looked up): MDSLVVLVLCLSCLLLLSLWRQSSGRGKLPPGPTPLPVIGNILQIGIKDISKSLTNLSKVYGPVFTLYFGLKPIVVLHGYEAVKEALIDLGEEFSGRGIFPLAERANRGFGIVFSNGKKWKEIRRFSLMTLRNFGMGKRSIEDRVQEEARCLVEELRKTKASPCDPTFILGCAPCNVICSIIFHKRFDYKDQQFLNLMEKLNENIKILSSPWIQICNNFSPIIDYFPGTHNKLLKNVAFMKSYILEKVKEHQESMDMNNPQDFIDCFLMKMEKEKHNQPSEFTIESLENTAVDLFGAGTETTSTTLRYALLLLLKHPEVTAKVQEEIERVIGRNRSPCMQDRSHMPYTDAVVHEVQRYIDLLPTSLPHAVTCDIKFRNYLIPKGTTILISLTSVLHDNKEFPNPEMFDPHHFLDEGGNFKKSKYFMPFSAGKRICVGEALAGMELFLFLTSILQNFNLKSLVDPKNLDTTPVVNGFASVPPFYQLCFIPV
SMILES,"activity, negative = inhibition",AC50
c1ccc(Nc2ncncc2-c2ccc3c(c2)OCO3)cc1,-20.1% [at 2.29 µM],
Cc1ccc(C)c(C(=O)CN2C(=O)c3ccccc3S2(=O)=O)c1,-7.55%,
COc1ccc(/C(C)=N/NC(=O)c2ccc(N(C)C)cc2)cc1,-59.1%,
N#CCCn1c(=O)c(CCc2ccccc2)nc2cnc(Oc3ccccc3)nc21,,7.94 µM (active)
O=C(Cn1cnc2ccccc2c1=O)Nc1nnc(SCc2ccccc2)s1,,8.91 µM (active)
CC(C)CCn1c(Oc2ccccc2Cl)nc2c1c(=O)n(C)c(=O)n2C,,1 µM (active)
O=C(Oc1ccccc1)N1CCC2(CCCN(c3ccc(-c4ccccc4)cc3)C2)CC1,17.5%,
Nc1nc2c(c(=O)[nH]1)N(C=O)[C@H](CNc1ccc(C(=O)N[C@@H](CCC(=O)O)C(=O)O)cc1)CN2,5.94% [at 25.6 µM],
CN1CCN(C(=O)c2ccc3c(=O)n4c(nc3c2)CCCCC4)CC1,,inactive
CN1CCC2(CC1)CCN(C(=O)c1ccncc1)CC2,8.25%,
COCCn1c(=O)c(-c2ccc(F)cc2)nc2cncnc21,-8.81%,
CC(C)(C)NC[C@H](O)COc1cccc2c1CCC(=O)N2,8.94% [at 25.6 µM],
Cc1c(NC(=O)C23CC4CC(CC(C)(C4)C2)C3)c(=O)n(-c2ccccc2)n1C,-19.7%,
N#CCCn1c(=O)c(-c2ccccc2)nc2cnc(Nc3ccccc3)nc21,16.4%,
COc1cccc(-c2nc(N(C)Cc3ccco3)c3ccccc3n2)c1,-10.2% [at 2.29 µM],
CC(=O)NCCNc1ncncc1-c1ccc(N(C)C)cc1,-1.01% [at 2.29 µM],
COc1ccc(-c2nnc(-c3cccnc3)o2)cc1,-20.5%,
COc1ncc2ncc(=O)n(C)c2n1,14.6%,
Cc1cc(CC(=O)O)n(C)c1C(=O)c1ccc(Cl)cc1,-17.2% [at 25.6 µM],
CCC(C)NC(=O)C1CCN(C(=O)c2ccccc2)CC1 (stereo unspecified),-9.04%,
C[C@]1(O)CC[C@H]2[C@H]3CC=C4N5CCN=C5CC[C@@]4(C)[C@H]3CC[C@@]21C,-4.16% [at 11.4 µM],
COCCCNC(=O)c1ccc2c(=O)n(CC3CCCO3)c(=S)[nH]c2c1 (stereo unspecified),-11.2%,
O=C(O)[C@H]1[C@H](C(=O)O)[C@H](C(=O)O)C[C@@H]1C(=O)O,7.74% [at 11.4 µM],

SMILES,"activity, negative = inhibition",AC50
O=C(c1cnccn1)N1CCC2(CC1)CN(Cc1nccs1)C2,18.6%,
C=CCNc1oc(/C=C/c2ccccc2)nc1C#N,,4.47 µM (active)
Cc1ccccc1-c1cc(N(C)Cc2ccco2)ncn1,-5.66% [at 2.29 µM],
O=C(Cc1cccs1)N1CCC(c2nc3c(nnn3Cc3ccccc3Cl)c(=O)[nH]2)CC1,,0.224 µM (active)
CC(=O)NC1(c2ccc(F)cc2)CCN(C(=O)Nc2ccc(F)cc2F)CC1,,inactive
COC(=O)[C@@]1(Cc2ccccc2)[C@H]2c3cc(C(=O)N4CCCC4)n(Cc4nc5ccccc5[nH]4)c3C[C@H]2CN1C(=O)c1ccccc1,,1 µM (active)
C=CCNCCCCOc1c(Cl)cc(C)cc1Br,28.8%,
COc1ccc2[nH]cc(CCNc3ncnc4ccc(-c5cccc(C#N)c5)cc34)c2c1,,0.0631 µM (active)
C[C@@]1(C(=O)O)CCC[C@@H]1C(=O)O,2.33% [at 11.4 µM],
COc1cccc(C2=CC(c3ccccc3)n3nnnc3N2)c1 (stereo unspecified),,0.501 µM (active)
CC(C)c1ccc(N2C(=O)CC(Sc3nc4ccccc4o3)C2=O)cc1 (stereo unspecified),,2.24 µM (active)
CCOc1ccc(N2C(=O)CN=C2Nc2ccccc2F)cc1,,12.6 µM (active)
N[C@@H](CSC(=O)c1ccccc1)C(=O)O,18.3% [at 11.4 µM],
CC1=NNC(=S)NCCCN2CCN(CCCNC(=S)NN=C(C)C=NNC(=S)NCCCN3CCN(CCCNC(=S)NN=C1)CC3)CC2,5.77% [at 11.4 µM],
O[C@@H](c1ccccc1)C1CCN(CCc2ccccc2)CC1,-14.1%,
Clc1ccccc1OCCCCN1CCCC1,-9.04%,
CC(=O)c1ccc(NC(=O)C2(c3ccccc3)CCOCC2)cc1,,5.01 µM (active)
COc1ccc(CNC(=O)C2CC(c3ccc(OC)cc3)=NO2)cc1 (stereo unspecified),16.9%,
O=C1C=C(Nc2nc(C(=O)O)cc(=O)[nH]2)c2ccccc2C1=O,8.04% [at 11.4 µM],
COC(=O)N1CCC[C@@]2(CCN(C(=O)Nc3ccccc3)C2)C1,0.884%,
O=C(c1cnccn1)N1CCC2(CCCN(c3cccc(-c4ccccc4)c3)C2)CC1,,20 µM (active)
CCC(C)(C)NC(=O)c1ccc2c(c1)N(CC(=O)OC)C(=O)C(C)(C)O2,,28.2 µM (active)
C=CC[N+]1(CC#CCOC(c2ccccc2)c2ccccc2)CCOCC1,-4.98%,
